This note sets out measurements from the antibiotic and cytotoxicity screens of Wong et al. (2023).

The campaign covered roughly 39,000 compounds. About 1,500 (3.8%) were called active. The full list was thinned out, with actives kept by preference.

The subject of the experiment is HSkMC (human skeletal muscle cells). Nature of the experiment: cytotoxicity call (relative viability < 0.9). To be noted: 10 µM.
`C[C@@H]1CN([C@@H](C)CO)C(=O)c2cc(NC(=O)Nc3cccc4ccccc34)ccc2O[C@@H]1CN(C)S(=O)(=O)c1ccc(Cl)cc1`: the cytotoxicity call is “inactive”.

For the compound `CNC(=O)C[C@@H]1CC[C@@H]2[C@H](COc3ccc(NC(=O)c4ccc(C(F)(F)F)cc4)cc3C(=O)N2C)O1`, the cytotoxicity call is “inactive”.

For `C[C@@H]1CCCCO[C@H](CN(C)CC2CC2)[C@H](C)CN([C@H](C)CO)C(=O)c2cc(NC(=O)C3CCCCC3)ccc2O1`, the cytotoxicity call was “inactive”.

Turning to `O=C1CN(S(=O)(=O)Cc2ccccc2)C[C@@H]2[C@H](c3ccc(C#Cc4ccc(F)cc4)cc3)[C@@H](CO)N12`, the cytotoxicity call is “inactive”.

Take `COc1ccc(NC(=O)Nc2ccc3c(c2)C(=O)N([C@@H](C)CO)C[C@H](C)[C@@H](CN(C)C(=O)Nc2ccc(F)cc2)OCCCC[C@H](C)O3)cc1`: the cytotoxicity call is “inactive”.

On to `C[C@H]1CN([C@@H](C)CO)C(=O)Cc2cc(NS(=O)(=O)c3cccs3)ccc2O[C@H]1CN(C)Cc1ccc(Oc2ccccc2)cc1`, for which the cytotoxicity call was “inactive”.

As to `Cc1noc(C)c1NC(=O)N(C)C[C@H]1Oc2c(NC(=O)NC(C)C)cccc2C(=O)N([C@@H](C)CO)C[C@@H]1C`, the cytotoxicity call was “inactive”.

For `O=C(O)c1cc(O)c(O)c(O)c1` [listing 2 of 2 here], the cytotoxicity call was “active”.

For `C[C@H](CO)N1C[C@H](C)[C@H](CN(C)Cc2ccc(C(F)(F)F)cc2)Oc2ccc(NC(=O)Nc3ccccc3)cc2C1=O`, the cytotoxicity call is “inactive”.

Turning to `C[C@H](CO)N1C[C@H](C)[C@H](CN(C)Cc2ccc(Cl)c(Cl)c2)Oc2ccc(NC(=O)Cc3cn(C)c4ccccc34)cc2C1=O`, the cytotoxicity call was “active”.

In the case of `C[C@H](CO)N1C[C@H](C)[C@H](CN(C)Cc2ccc(C(F)(F)F)cc2)Oc2c(NS(=O)(=O)c3ccc(Cl)cc3)cccc2C1=O`, the cytotoxicity call was “active”.

Consider `CCNC(=O)C[C@H]1CC[C@H](NC(=O)C2CCOCC2)[C@@H](CO)O1`, for which the cytotoxicity call is “inactive”.

As for `O=C(Nc1ccc(C(F)(F)F)cc1)Nc1ccc2c(c1)[C@H]1C[C@H](CC(=O)N3CCc4ccccc4C3)O[C@H](CO)[C@H]1O2`, the cytotoxicity call was “active”.

`C[C@@H]1CN([C@H](C)CO)S(=O)(=O)c2ccc(C#Cc3ccccc3)cc2O[C@@H]1CN(C)S(=O)(=O)c1ccccc1F`: the cytotoxicity call was “inactive”.

As for `CCCCCCc1ccc(O)cc1O.Nc1c2ccccc2nc2ccccc12`, the cytotoxicity call was “inactive”.

As to `C[C@@H]1CN([C@@H](C)CO)C(=O)c2cc(NS(=O)(=O)c3ccc(F)cc3)ccc2O[C@@H](C)CCCCO[C@@H]1CN(C)Cc1ccc(C(=O)O)cc1`, the cytotoxicity call was “inactive”.

Consider `CC(C)NC(=O)N(C)C[C@@H]1Oc2ccc(NS(=O)(=O)c3cn(C)cn3)cc2CC(=O)N([C@H](C)CO)C[C@@H]1C`, for which the cytotoxicity call was “inactive”.

Consider `C[C@@H]1CN([C@@H](C)CO)C(=O)Cc2cc(NS(=O)(=O)c3ccc(Cl)cc3)ccc2O[C@@H]1CN(C)S(C)(=O)=O`, for which the cytotoxicity call is “inactive”.

Take `OC[C@H]1CC[C@@H]2O[C@H](CCc3ccc(C#CCc4ccccc4)cc3)[C@H](n3cc(-c4ccccc4)nn3)C[C@@H]2O1`: the cytotoxicity call is “active”.

With `C[C@H]1CN([C@@H](C)CO)C(=O)c2cc(NS(=O)(=O)c3ccc(Cl)cc3)ccc2O[C@@H]1CN(C)Cc1ccc(C(F)(F)F)cc1`, the cytotoxicity call was “active”.

As for `Oc1ccc(Cl)c2cccnc12` [listing 2 of 2 here], the cytotoxicity call is “inactive”.

Regarding `C[C@@H]1CN([C@H](C)CO)C(=O)c2cc(NC(=O)Nc3cccc4ccccc34)ccc2O[C@H]1CN(C)Cc1ccccc1`, the cytotoxicity call is “inactive”.

On to `C[C@H]1CN([C@@H](C)CO)C(=O)Cc2cc(NS(=O)(=O)c3ccc(F)cc3)ccc2O[C@@H]1CN(C)Cc1ccc(Oc2ccccc2)cc1`, for which the cytotoxicity call is “inactive”.

On to `COc1ccc(CN(C)C[C@H]2OCCCC[C@@H](C)Oc3ccc(NC(=O)Nc4ccc(C(F)(F)F)cc4)cc3C(=O)N([C@H](C)CO)C[C@@H]2C)cc1`, for which the cytotoxicity call was “active”.

Regarding `C[C@H](CO)N1C[C@H](C)[C@H](CN(C)C(=O)Nc2ccccc2)Oc2c(NC(=O)C3CCOCC3)cccc2C1=O`, the cytotoxicity call was “inactive”.

For the compound `C[C@@H]1CN([C@H](C)CO)C(=O)c2cc(NC(=O)CCCCCC(=O)Nc3ccccc3N)ccc2O[C@H]1CN(C)C(=O)Nc1ccc(F)cc1`, the cytotoxicity call is “inactive”.

With `COCC#Cc1ccc2c(c1)O[C@@H](CN(C)C(=O)COC)[C@H](C)CN([C@@H](C)CO)S2(=O)=O`, the cytotoxicity call is “inactive”.

As for `COc1cccc2c1C(=O)c1c(O)c3c(c(O)c1C2=O)CC(O)(C(=O)CO)CC3OC1CC(N)C(O)C(C)O1` (stereo not given) [listing 2 of 2 here], the cytotoxicity call was “active”.

As to `CC(C)NC(=O)N(C)C[C@H]1Oc2cc(C#Cc3cccc(F)c3)ccc2S(=O)(=O)N([C@@H](C)CO)C[C@@H]1C`, the cytotoxicity call was “inactive”.

On to `C[C@@H]1CN([C@H](C)CO)C(=O)c2cc(NC(=O)Cc3ccccc3)ccc2O[C@@H](C)CCCCO[C@H]1CN(C)Cc1ccc(Cl)c(Cl)c1`, for which the cytotoxicity call was “active”.

As for `Cc1cccc2c3c(ccc12)C1=C(C(=O)C3=O)C(C)CO1` (stereo not given), the cytotoxicity call was “inactive”.

On to `N=C1NC(=O)CS1`, for which the cytotoxicity call was “inactive”.

With `Cc1noc(C)c1NC(=O)Nc1ccc2c(c1)C(=O)N([C@@H](C)CO)C[C@H](C)[C@@H](CN(C)C(=O)Nc1cccc3ccccc13)OCCCC[C@@H](C)O2`, the cytotoxicity call was “inactive”.

`C[C@@H]1CN([C@@H](C)CO)C(=O)c2cc(NC(=O)C3CCCCC3)ccc2O[C@@H](C)CCCCO[C@H]1CN(C)C(=O)Nc1ccccc1`: the cytotoxicity call was “inactive”.

`NCc1cn(Cc2ccc(Cl)c(Cl)c2)cn1`: the cytotoxicity call is “inactive”.

Consider `C[C@H](CO)N1C[C@H](C)[C@H](CN(C)Cc2ccccc2)Oc2ccc(NC(=O)Nc3ccc(C(F)(F)F)cc3)cc2C1=O`, for which the cytotoxicity call was “inactive”.

Regarding `Cn1nnc2c(Cl)ncnc21`, the cytotoxicity call is “inactive”.

Consider `C[C@@H]1CN([C@@H](C)CO)C(=O)c2cc(NC(=O)Nc3ccc(C(F)(F)F)cc3)ccc2O[C@@H](C)CCCCO[C@H]1CN(C)C(=O)Cc1ccccc1`, for which the cytotoxicity call is “active”.

As for `COC(=O)[C@H](Cc1ccccc1)N1CC2=C[C@@H](C3CC3)n3c(=O)n(C)c(=O)n3[C@H]2[C@@H]1[C@@H](O)CCn1cc(-c2cccc(/C=C/C(=O)NO)c2)nn1`, the cytotoxicity call was “inactive”.

`Nc1nc(=O)c2[nH]c(=O)cnc2[nH]1`: the cytotoxicity call is “inactive”.

Regarding `O=C(O)c1cc(O)c(O)c(O)c1` [listing 1 of 2 here], the cytotoxicity call was “inactive”.

As to `C[C@H](CO)N1C[C@H](C)[C@H](CN(C)C(=O)Nc2ccc(C(F)(F)F)cc2)OCCCC[C@H](C)Oc2ccc(NC(=O)Cc3ccccc3)cc2C1=O`, the cytotoxicity call was “inactive”.

`Oc1ccc(Cl)c2cccnc12` [listing 1 of 2 here]: the cytotoxicity call is “active”.

For `COc1ccc(NC(=O)Nc2ccc3c(c2)C(=O)N([C@@H](C)CO)C[C@@H](C)[C@H](CN(C)C(=O)Nc2cccc4ccccc24)O3)cc1`, the cytotoxicity call was “inactive”.

In the case of `NNC(=O)CCc1ccccc1`, the cytotoxicity call was “inactive”.

Turning to `NC(CC(=O)N1CCn2c(nnc2C(F)(F)F)C1)Cc1cc(F)c(F)cc1F.O.O=P(O)(O)O` (stereo not given), the cytotoxicity call was “inactive”.

As for `COCC(=O)Nc1ccc2c(c1)OC[C@@H](C)N(C(=O)c1ccccc1F)C[C@H](C)[C@@H](OC)CN(C)C2=O`, the cytotoxicity call is “inactive”.

For `C[C@@H]1CN([C@@H](C)CO)C(=O)c2cc(NC(=O)Cc3cn(C)c4ccccc34)ccc2O[C@H]1CN(C)Cc1ccc(-c2ccccc2)cc1`, the cytotoxicity call was “inactive”.

On to `COc1ccc(CN(C)C[C@@H]2OCCCC[C@H](C)Oc3ccc(NC(=O)c4ccccc4)cc3C(=O)N([C@H](C)CO)C[C@H]2C)cc1`, for which the cytotoxicity call is “inactive”.

For the compound `COc1ccc(NC(=O)Nc2cccc3c2O[C@@H](CN(C)C(=O)Nc2ccc(C(F)(F)F)cc2)[C@@H](C)CN([C@@H](C)CO)C3=O)cc1`, the cytotoxicity call is “inactive”.

`C[C@@H]1CN([C@@H](C)CO)C(=O)c2cc(NC(=O)Nc3ccc4c(c3)OCO4)ccc2O[C@@H](C)CCCCO[C@@H]1CN(C)Cc1ccc(C(F)(F)F)cc1`: the cytotoxicity call is “inactive”.

Regarding `C[C@H]1CN([C@@H](C)CO)C(=O)Cc2cc(NS(=O)(=O)c3ccc(Cl)cc3)ccc2O[C@H]1CN(C)S(=O)(=O)c1cn(C)cn1`, the cytotoxicity call was “inactive”.

For the compound `C[C@@H]1CCCCO[C@@H](CN(C)Cc2ccc(C(F)(F)F)cc2)[C@H](C)CN([C@H](C)CO)C(=O)c2cc(NC(=O)Cc3ccccc3)ccc2O1`, the cytotoxicity call was “active”.

`COc1ccc(NC(=O)N(C)C[C@H]2OCCCC[C@H](C)Oc3ccc(NS(=O)(=O)c4cccs4)cc3C(=O)N([C@@H](C)CO)C[C@H]2C)cc1`: the cytotoxicity call was “inactive”.

For `COc1ccc(S(=O)(=O)Nc2cccc3c2O[C@@H](CN(C)Cc2ccc(-c4ccccc4)cc2)[C@H](C)CN([C@@H](C)CO)C3=O)cc1`, the cytotoxicity call was “inactive”.

`C[C@H]1CN([C@@H](C)CO)C(=O)Cc2cc(NC(=O)Nc3ccc4c(c3)OCO4)ccc2O[C@@H]1CN(C)C(=O)Nc1cccc2ccccc12`: the cytotoxicity call was “inactive”.

Turning to `COc1ccc(CN(C)C[C@H]2OCCCC[C@@H](C)Oc3ccc(NC(=O)Nc4ccc(F)cc4)cc3C(=O)N([C@H](C)CO)C[C@H]2C)cc1`, the cytotoxicity call is “active”.

Turning to `C[C@@H]1CCCCO[C@H](CN(C)Cc2ccccc2)[C@H](C)CN([C@@H](C)CO)C(=O)c2cc(NC(=O)Nc3ccc(C(F)(F)F)cc3)ccc2O1`, the cytotoxicity call was “active”.

For `O=C(O)CCC(=O)O`, the cytotoxicity call was “inactive”.

For the compound `C[C@H]1CN([C@@H](C)CO)C(=O)c2cc(NS(=O)(=O)c3ccc(Cl)cc3)ccc2O[C@H]1CN(C)C(=O)Nc1cccc2ccccc12`, the cytotoxicity call was “inactive”.

Take `C[C@H](CO)N1C[C@H](C)[C@H](CN(C)Cc2cccc(C(F)(F)F)c2)Oc2ncc(-c3cccc(C(F)(F)F)c3)cc2C1=O`: the cytotoxicity call is “active”.

For the compound `COc1cccc2c1C(=O)c1c(O)c3c(c(O)c1C2=O)CC(O)(C(=O)CO)CC3OC1CC(N)C(O)C(C)O1` (stereo not given) [listing 1 of 2 here], the cytotoxicity call is “inactive”.

As to `C[C@H](CO)N1C[C@H](C)[C@@H](CN(C)S(=O)(=O)c2ccc(Oc3ccccc3)cc2)OCc2cnnn2CCCC1=O`, the cytotoxicity call was “inactive”.

`C[C@@H]1CN([C@@H](C)CO)C(=O)c2cc(NS(=O)(=O)c3cccs3)ccc2O[C@@H](C)CCCCO[C@H]1CN(C)C(=O)Nc1cccc2ccccc12`: the cytotoxicity call was “inactive”.

On to `Cc1ccc(S(=O)(=O)Nc2ccc3c(c2)C(=O)N([C@@H](C)CO)C[C@@H](C)[C@H](CN(C)Cc2ccc(Cl)c(Cl)c2)OCCCC[C@@H](C)O3)cc1`, for which the cytotoxicity call is “inactive”.
